Assay results published in ChEMBL document CHEMBL3433997, “St. Jude Leishmania screening dataset” (2016).

target: Solute carrier family 2, facilitated glucose transporter member 1 (Homo sapiens) (UniProt P11166); experiment: ST_JUDE_LEISH: Cytotoxicity at 2uM final concentration against transgenic Leishmania Mexicana promastigotes LmGLUT1 that are glucose transport deficient and complemented with the human glucose transporter GLUT1. Activity is measured by DNA content using SYBR green in vitro; type: functional
Sequence (P11166 whole entry): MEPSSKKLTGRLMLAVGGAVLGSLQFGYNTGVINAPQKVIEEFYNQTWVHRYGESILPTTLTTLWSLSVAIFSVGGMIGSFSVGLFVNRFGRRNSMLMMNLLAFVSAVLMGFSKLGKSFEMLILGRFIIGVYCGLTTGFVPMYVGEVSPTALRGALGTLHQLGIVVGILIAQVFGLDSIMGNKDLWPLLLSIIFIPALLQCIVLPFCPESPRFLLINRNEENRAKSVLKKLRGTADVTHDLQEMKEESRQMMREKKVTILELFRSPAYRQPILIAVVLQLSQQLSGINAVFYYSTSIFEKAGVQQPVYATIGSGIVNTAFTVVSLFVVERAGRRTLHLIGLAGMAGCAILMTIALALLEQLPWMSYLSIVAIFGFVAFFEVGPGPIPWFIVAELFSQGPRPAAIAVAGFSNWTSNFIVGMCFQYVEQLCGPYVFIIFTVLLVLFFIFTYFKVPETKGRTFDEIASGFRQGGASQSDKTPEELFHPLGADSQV

| SMILES | inhibition [%] |
| --- | --- |
| COc1cccc(C2CCN(CCN3CCC(CNC(=O)c4ccc(-c5ccc(C(F)(F)F)cc5)cc4)CC3)CC2)c1 | -0.53 |
| Cc1ccccc1C1CCN(C2CCC(NC(=O)/C=C/c3ccc(C#N)cc3)CC2)CC1 (stereo not given) | 3.43 |
| C=CCOc1cccc2c1CCN(CCN1CCC(NC(=O)c3ccc(-c4ccc(Cl)cc4)cc3)CC1)C2 | 17.2 |
| Cc1nc(-c2ccc(-c3ccc(NC(=O)c4coc5ccc(N6CC(C)N(C)C(C)C6)cc45)cc3)c(C)c2)no1 (stereo not given) | -0.52 |
| COc1ccc2ccccc2c1C=NN=c1cc[nH]c2ccc(F)cc12 | 3.72 |
| O=C(NCc1ccc(F)cc1)Nc1ccc(-c2cccc(-c3nc4cc(C(F)(F)F)ccc4[nH]3)c2)cc1 | 3.93 |
| Cc1cccc(Cn2ccc3c(N)nc(N)nc32)c1 | 4.57 |
| Cc1cccc(CN2CCCN(Cc3ccc(C(=O)Nc4ccc(C)c(F)c4)cc3)CC2)c1 | 1.23 |
| CCOC(=O)c1ccc(-n2c(C)cc(C=C3SC(=Nc4ccccc4)N(C4CCCC4)C3=O)c2C)cc1 | 3.76 |
| Cc1[nH]c(C)c(-c2csc3ccccc23)c(=O)c1Cl | 5.32 |
| COc1ccc(C(=O)CCC(=O)N(CCSC(C)(C)C)Cc2ccc(-c3ccc(CNCCc4ccc(S(C)(=O)=O)cc4)cn3)cc2)cc1F | 10.4 |
| O=S(=O)(c1ccccc1)C1CC1 | 1.39 |
| CC(C)CCN1CCCN(Cc2ccc(C(=O)Nc3ccc(Cl)cc3)cc2)CC1 | 11.1 |
| COc1ccc(C2C(C(=O)OC3CCCCC3)=C(C)NC3=C2C(=O)CCC3)cc1Br (stereo not given) | 0.38 |
| Cc1cc2[nH]c(-c3ccc(C(=O)NCCCN4CCN(c5cccc(Cl)c5)CC4)cc3F)nc2cc1Cl | -0.3 |
| COc1ccc2nc(-c3cccc(C)n3)nc(Nc3ccncc3)c2c1 | 11.6 |
| COc1ccc(NC(=O)c2cccc(Br)c2)cc1N1CCN(CCCCCCCN2CCN(c3cc(NC(=O)c4cccc(Br)c4)ccc3OC)CC2)CC1 | 3.47 |
| O=C(Nc1cc(C(F)(F)F)cc(C(F)(F)F)c1)NC(CCCN1CCC2(CC1)OCc1ccccc12)c1ccc(Cl)c(Cl)c1 (stereo not given) | 3 |
| COc1ccc(S(=O)(=O)N2CCC3(CC2)OCC(=O)NC3c2ccc(Cl)c(Cl)c2)cc1 (stereo not given) | 2.93 |
| O=C(NCCCCN1CCC(c2ccc(Br)cc2)CC1)c1ccc(NC(=O)c2ccc(Cl)cc2)cc1 | -0.29 |
| CCOc1ccc(C(C)NC(=O)C2COc3ccccc3O2)cc1OCC (stereo not given) | 2.23 |
| Cc1cccc2nc(-c3cccc(-c4ccc(NC(=O)C5CC(=O)Nc6ccccc65)cc4)c3)[nH]c12 (stereo not given) | 2.47 |
| Cc1ccc(F)cc1S(=O)(=O)Nc1ccc(CCN2CCC(N3CCCCC3)CC2)cc1 | 0.5 |
| Cc1ccc(NC(=O)c2ccc(CN3CCCN(Cc4cccc(O)c4)CC3)cc2)cc1 | -1.8 |
| CCOc1ccc(OCC(=O)Nc2nc(-c3ccc(OC)cc3)c(C)s2)cc1 | 0.75 |

target: Hexose transporter 1 (Plasmodium falciparum) (UniProt O97467); experiment: ST_JUDE_LEISH: Cytotoxicity at 2uM final concentration against transgenic Leishmania Mexicana promastigotes LmPfHT that are glucose transport deficient and complemented with the Plasmodium falciparum hexose transporter. Activity is measured by DNA content using SYBR green in vitro; type: functional

| SMILES | inhibition [%] |
| --- | --- |
| CCN1CCN(c2cc(C)c3cc(NC(=O)c4cccc([N+](=O)[O-])c4)ccc3n2)CC1 | 0.44 |
| CCCCCCCC1CC(CC(=O)Nc2ccnc3ccc(OC)cc23)CN1 (stereo not given) | 0.43 |
| CC(C)CCN1CCC(Oc2ccc(NC(=O)c3ccsc3)cc2Cl)CC1 | 1.67 |
| CN(Cc1cccc(O)c1)C1CCN(c2cc(NC(=O)c3ccc(F)cc3)ccn2)CC1 | 3.1 |
| O=C(N[C@@H](Cc1ccccc1)C(=O)NCc1cccc2ccccc12)c1ccc(O)c(-c2ccc(Cl)c(Cl)c2)c1 | 2.09 |
| O=C(NCCCNc1ccnc2cc(Cl)ccc12)c1ccccc1F | 3.35 |
| O=C(Nc1cccc(C(F)(F)F)c1)c1cccc(S(=O)(=O)NCC2CCCN(Cc3ccccc3)C2)c1 (stereo not given) | 1.75 |
| O=C(C=Cc1ccc(Cl)c(Cl)c1)NCCCCCN1CCC(CCCNS(=O)(=O)c2ccc(F)cc2)CC1 | -1.5 |
| CCOC(=O)c1cnc2c(OC)cc(OC)c(Cl)c2c1Nc1ccccc1 | 4.89 |
| CC(=O)N[C@H](C(=O)Nc1ccc(-c2ccc(-c3nc4cc(C(F)(F)F)ccc4[nH]3)s2)cc1)C(C)C | 5.3 |
| COc1ccc(C(=O)Nc2ccc(Cl)cc2C(=O)Nc2ccncc2)cc1 | 3.94 |
| NC1CCN(Cc2ccc(-c3ccc(-c4nc5ccccc5[nH]4)cc3)cc2)C1 (stereo not given) | 10.4 |
| Cc1nc2ccc(Nc3nccc(-c4c(-c5cccc(NC(=O)c6c(F)cccc6F)c5)nn5ccccc45)n3)cc2nc1C | 4.37 |
| COc1cc(Nc2ccnc3cc(-c4ccccn4)ccc23)cc(OC)c1OC | 8.67 |
| COc1cccc(C(=O)NCCOc2ccccc2)c1Oc1ccccc1 | 5.7 |
| COc1cccc(C2CCN(CCN3CCC(CNC(=O)c4ccc(-c5ccc(C(F)(F)F)cc5)cc4)CC3)CC2)c1 | 1.07 |
| Cc1ccccc1C1CCN(C2CCC(NC(=O)/C=C/c3ccc(C#N)cc3)CC2)CC1 (stereo not given) | 4.49 |
| C=CCOc1cccc2c1CCN(CCN1CCC(NC(=O)c3ccc(-c4ccc(Cl)cc4)cc3)CC1)C2 | 11.3 |
| Cc1nc(-c2ccc(-c3ccc(NC(=O)c4coc5ccc(N6CC(C)N(C)C(C)C6)cc45)cc3)c(C)c2)no1 (stereo not given) | 0.17 |
| COc1ccc2ccccc2c1C=NN=c1cc[nH]c2ccc(F)cc12 | 2.24 |

| SMILES | inhibition [%] |
| --- | --- |
| O=C(NCc1ccc(F)cc1)Nc1ccc(-c2cccc(-c3nc4cc(C(F)(F)F)ccc4[nH]3)c2)cc1 | 2.38 |
| Cc1cccc(Cn2ccc3c(N)nc(N)nc32)c1 | 3.14 |
| Cc1cccc(CN2CCCN(Cc3ccc(C(=O)Nc4ccc(C)c(F)c4)cc3)CC2)c1 | 4.06 |
| CCOC(=O)c1ccc(-n2c(C)cc(C=C3SC(=Nc4ccccc4)N(C4CCCC4)C3=O)c2C)cc1 | 3.52 |
| Cc1[nH]c(C)c(-c2csc3ccccc23)c(=O)c1Cl | 5.33 |
| COc1ccc(C(=O)CCC(=O)N(CCSC(C)(C)C)Cc2ccc(-c3ccc(CNCCc4ccc(S(C)(=O)=O)cc4)cn3)cc2)cc1F | 9.03 |
| O=S(=O)(c1ccccc1)C1CC1 | 0.38 |
| CC(C)CCN1CCCN(Cc2ccc(C(=O)Nc3ccc(Cl)cc3)cc2)CC1 | 11.3 |
| COc1ccc(C2C(C(=O)OC3CCCCC3)=C(C)NC3=C2C(=O)CCC3)cc1Br (stereo not given) | -0.1 |
| Cc1cc2[nH]c(-c3ccc(C(=O)NCCCN4CCN(c5cccc(Cl)c5)CC4)cc3F)nc2cc1Cl | 0.43 |
| COc1ccc2nc(-c3cccc(C)n3)nc(Nc3ccncc3)c2c1 | 1.8 |
| COc1ccc(NC(=O)c2cccc(Br)c2)cc1N1CCN(CCCCCCCN2CCN(c3cc(NC(=O)c4cccc(Br)c4)ccc3OC)CC2)CC1 | 2.27 |
| O=C(Nc1cc(C(F)(F)F)cc(C(F)(F)F)c1)NC(CCCN1CCC2(CC1)OCc1ccccc12)c1ccc(Cl)c(Cl)c1 (stereo not given) | 5.93 |
| COc1ccc(S(=O)(=O)N2CCC3(CC2)OCC(=O)NC3c2ccc(Cl)c(Cl)c2)cc1 (stereo not given) | 1.47 |
| O=C(NCCCCN1CCC(c2ccc(Br)cc2)CC1)c1ccc(NC(=O)c2ccc(Cl)cc2)cc1 | 0.2 |
| CCOc1ccc(C(C)NC(=O)C2COc3ccccc3O2)cc1OCC (stereo not given) | 1.59 |
| Cc1cccc2nc(-c3cccc(-c4ccc(NC(=O)C5CC(=O)Nc6ccccc65)cc4)c3)[nH]c12 (stereo not given) | 3.87 |
| Cc1ccc(F)cc1S(=O)(=O)Nc1ccc(CCN2CCC(N3CCCCC3)CC2)cc1 | -0.31 |
| Cc1ccc(NC(=O)c2ccc(CN3CCCN(Cc4cccc(O)c4)CC3)cc2)cc1 | -0.37 |
| CCOc1ccc(OCC(=O)Nc2nc(-c3ccc(OC)cc3)c(C)s2)cc1 | 1.74 |
